Laboratory results: PubChem BioAssay (NCATS)
Results filed as inconclusive are left out. Values without a mark were called inactive. Calls of active or inactive are those of the source. The call rests on the fitted dose curve; in most records, active means well fitted inhibition curve with a large enough effect; inconclusive means small, poorly fitted or top-dose-only effect; inactive means flat fitted curve, though single readings scatter.

Tested on: Zika virus NS2B-NS3 protease (linked construct)
Assay: Confirmatory screen NINDS AMC qHTS for Zika virus inhibitors (AID 1347152);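 on activity change, negative = inhibition: AMC fluorescence gain from cleaved Bz-Nle-KRR-AMC substrate over 15 min; top concentration of the series differs between compounds; 0% = no-inhibitor control and -100% = no-enzyme control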
Conditions: Purified linked NS2B-NS3, AMC substrate fluorescence; series mostly up to 56.6 µM; activity change, negative = inhibition: at the top concentration
How it was run: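 Enzyme (1 nM, linked construct) was preincubated with compound for 15 minutes at room temperature in 10 mM Tris-HCl pH 8.0 with 0.01% Tween 20. Bz-Nle-Lys-Arg-Arg-AMC was then added to 10 microM, and AMC fluorescence was recorded immediately and after 15 minutes.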
Further: nearly all actives have a fitted effect of over 70% in size.
Potency means the concentration at half of the fitted maximal effect.

Structure (SMILES) | Potency | activity change, negative = inhibition [%]
CC(C)c1cc(C(C)C)c(CC(=O)NS(=O)(=O)Oc2c(C(C)C)cccc2C(C)C)c(C(C)C)c1 | 7.84 µM (active) | –
CCCCCCCCc1ccc(CCC(N)(CO)CO)cc1 | – | 3.47
C[C@@H](NCc1cc2ccccc2[nH]1)c1cccc2ccccc12 | – | -13.9

Tested on: Zika virus NS2B-NS3 protease (unlinked complex)
Assay: Confirmatory screen GU AMC qHTS for Zika virus inhibitors (AID 1347153);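 on Potency: enzyme at 25 nM with substrate at 10 µM below its Km of 18.3 µM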;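 on activity, negative = inhibition: percent inhibition with 0% = no inhibitor control and 100% = no enzyme control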
Conditions: Recombinant NS2B-NS3 protease, AMC substrate fluorescence; series mostly up to 57.1 µM; activity, negative = inhibition: at the top concentration
How it was run: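 Fluorescence change (ex 340/em 450 nm) over 15 min, ~20% substrate conversion, normalized to no-inhibitor and no-enzyme controls, then Hill-fitted. Unlinked protease at 25 nM; AMC peptide 10 µM.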

Structure (SMILES) | Potency | activity, negative = inhibition [%]
CC(C)c1cc(C(C)C)c(CC(=O)NS(=O)(=O)Oc2c(C(C)C)cccc2C(C)C)c(C(C)C)c1 | 11.1 µM (active) | –
CCCCCCCCc1ccc(CCC(N)(CO)CO)cc1 | – | 1.89
Cc1ccc(-n2[nH]c(C)c(N=Nc3cccc(-c4cccc(C(=O)O)c4)c3O)c2=O)cc1C | 15.2 µM (active) | –
C[C@@H](NCc1cc2ccccc2[nH]1)c1cccc2ccccc12 | – | 0.642

Tested on: Zika virus NS2B-NS3 protease
Assay: Primary screen GU AMC qHTS for Zika virus inhibitors (AID 1347154);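 on activity change, negative = inhibition: 0% = no-inhibitor control and -100% = no-enzyme control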
Conditions: Zika NS2B-NS3 unlinked protease, AMC fluorogenic substrate; series mostly up to 54.1 µM; activity change, negative = inhibition: at the top concentration
How it was run: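 Unlinked Zika NS2B hydrophilic domain/NS3 protease domain noncovalent complex (25 nM final) in 10 mM Tris-HCl pH 8.0, 0.01% Tween 20, with AMC peptide substrate. Fluorescence (ex 340, em 450 nm) change over 15 min, room temperature; percent inhibition fitted to 4-parameter Hill equation.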

Structure (SMILES) | activity change, negative = inhibition | Potency
Cc1cn([C@@H]2O[C@H](CO)[C@@H](O)[C@H]2F)c(=O)[nH]c1=O | -9.56% | –
COC(=O)[C@@H]1CC2=CC(=O)CC[C@]2(C)[C@@]23O[C@@H]2C[C@@]2(C)[C@H](CC[C@@]24CCC(=O)O4)[C@@H]13 | 12.9% | –
C[C@@H]1[C@H](C)CC[C@]2(C(=O)O)CC[C@]3(C)C(=CC[C@@H]4[C@@]5(C)C[C@@H](O)[C@H](O)[C@@](C)(CO)[C@H]5CC[C@]43C)[C@@H]12 | 3.19% | –
NC(=NCCCCCCN=C(N)N=C(N)Nc1ccc(Cl)cc1)N=C(N)Nc1ccc(Cl)cc1 | – | inactive
CC(C)n1cnc2c(NCCc3ccc(O)cc3)nc(-c3csc4ccccc34)nc21 | -22.3% | –
C[C@H](NC(=O)[C@@H](O)c1cc(F)cc(F)c1)C(=O)N[C@@H]1C(=O)N(C)c2ccccc2-c2ccccc21 | 0.499% | –
C=CC(=O)Nc1cc(NC(=O)c2ccc(C)c(NC(=O)c3ccno3)c2)cc(C(F)(F)F)c1 | 2.6% | –
O=C(O)[C@H](CC(=O)N1C[C@@H]2CCCC[C@H]2C1)Cc1ccccc1 | 20.5% | –
COc1cc(N2CCC(C(N)=O)CC2)ccc1Nc1nc(N)c(Cl)c(Nc2ccccc2S(=O)(=O)C(C)C)n1 | 17.2% | –
O=C(C[C@@H]1CC=CCCC(=O)O[C@H](c2ccccc2)CNC1=O)NCc1ccc(Cl)cc1 | 9.21% | –
C=CC1=C(C(=O)O)N2C(=O)[C@@H](NC(=O)C(=NO)c3csc(N)n3)[C@H]2SC1 | 3.22% | –
C#C[C@]1(O)CC[C@@H]2[C@@H]3CCC4=CC(=O)CC[C@@H]4[C@H]3CC[C@@]21CC | -6.9% | –
CCCCCCCCc1ccc(CCC(N)(CO)CO)cc1 | 15.2% | –
C#Cc1cccc(Nc2ncnc3cc(OCCOC)c(OCCO)cc23)c1 | 1.33% | –
OC[C@H]1OC(O)C[C@@H](O)[C@H]1O (some centres undefined) | 15.3% | –
COc1ccc(CCC(=O)c2c(O)cc(O[C@@H]3O[C@H](CO)[C@@H](O)[C@H](O)[C@@H]3O[C@@H]3O[C@@H](C)[C@H](O)[C@@H](O)[C@@H]3O)cc2O)cc1O | -1.15% | –
CC1=C(C(=O)Nc2cc3cn[nH]c3cc2F)C(c2ccc(Cl)cc2F)N=C(c2ccnc(Cl)c2)N1 (centres undefined) | 6.51% | –
COc1cc(OC)cc(-c2ccc3ncc4ccc(=O)n(-c5ccc(N6CCNCC6)c(C(F)(F)F)c5)c4c3c2)c1 | 2.52% | –
C[C@H]1C[C@H]2[C@@H]3CCC4=CC(=O)C=C[C@]4(C)[C@@H]3C(=O)C[C@]2(C)[C@@]1(O)C(=O)CO | 2.9% | –

Structure (SMILES) | activity change, negative = inhibition | Potency
CCCc1nc(C(C)(C)O)c(C(=O)O)n1Cc1ccc(-c2ccccc2-c2nn[nH]n2)cc1 | 8.01% | –
C[C@H](NCc1ccc(OCc2cccc(F)c2)cc1)C(N)=O | 1.87% | –
CN1[C@H]2CC(OC(=O)[C@@H](CO)c3ccccc3)C[C@H]1[C@H]1O[C@H]12 (some centres undefined) | 15% [at 25.8 µM] | –
C=C1C[C@@]2(O)O[C@@]3(C[C@H]2C(C)C)[C@H](C)CC[C@H]13 | -1.39% | –
Cc1ccccc1C(=O)Nc1ccc(C(=O)N2CCCC(O)c3cc(Cl)ccc32)c(C)c1 (centres undefined) | -8.05% | –
CC[C@H]1OC(=O)[C@H](C)[C@@H](O[C@H]2C[C@@](C)(OC)[C@@H](O)[C@H](C)O2)[C@H](C)[C@@H](O[C@@H]2O[C@@H](C)C[C@H](N(C)C)[C@@H]2O)[C@](C)(O)C[C@@H](C)C(=O)[C@H](C)[C@@H](O)[C@]1(C)O | 6.83% | –
Cc1noc(-c2ccc(CSCCC(=O)O)cc2)c1NC(=O)OC(C)c1ccccc1Cl (centres undefined) | -4.24% | –
Cc1ccc(-n2[nH]c(C)c(N=Nc3cccc(-c4cccc(C(=O)O)c4)c3O)c2=O)cc1C | – | 19.2 µM (active)
COc1cc(C(C)C)c(Oc2cnc(NC(CO)CO)nc2N)cc1I | 1.4% | –
Nc1ccc(C(=O)Nc2cccc(-c3nc(N4CCOCC4)c4oc5ncccc5c4n3)c2)cn1 | -20.6% | –
Cc1onc(-c2ccccc2)c1C(=O)N[C@@H]1C(=O)N2[C@@H](C(=O)O)C(C)(C)S[C@@H]12 | -9.5% | –
NC[C@H]1O[C@H](O[C@H]2[C@@H](O)[C@@H](O[C@H]3O[C@H](CO)[C@@H](O)[C@H](N)[C@@H]3O)[C@H](N)C[C@@H]2N)[C@H](N)C[C@H]1O | 13.5% | –
c1cncc(CN2CCC(n3ncc4c(N5CCOCC5)nc(-c5ccc6[nH]ccc6c5)nc43)CC2)c1 | 4.03% | –
c1ccc(CNc2nc(NCc3ccccc3)c3ccccc3n2)cc1 | -2.38% | –
OCCNC1CCCc2c1[nH]c1ccc(-c3ccccc3)cc21 (centres undefined) | -4.43% | –
CC(C)c1cnn2c(NCc3ccccc3)cc(NCCCCCCN)nc12 | 9.76% | –
OCCN1C[C@H](O)[C@@H](O)[C@H](O)[C@@H]1CO | 30.2% | –
CC(=O)NC(CS)C(=O)O (centres undefined) | -23.4% | –
